The list is not random: actives were taken first. Their share in the collection is about 2.2%.
CHT block: human CHT choline transport inhibition | Q9GZV3 | CHT-expressing cells, membrane potential dye, choline response; hits give low values | B-score at 10 µM | 0.86% of 310,000 active | AID 488975;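 active = B-score over 3 SD under the library average, and starting fluorescence ratio not unusually high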;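 also: choline stimulus applied at its EC90 after an EC20 pre-addition; B-score computed on integrated fluorescence ratio after choline addition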
VLA-4 inh: inhibition in a human VLA-4 binding assay. P13612. VLA-4 expressing cells, ligand binding flow cytometry. inhibition, % (about 7 µM as worked out from the volumes in the protocol). 0.2% of 330,000 active. AID 2557; in the data active = inhibition above about 50%
Target sequence (P13612 whole entry, looked up): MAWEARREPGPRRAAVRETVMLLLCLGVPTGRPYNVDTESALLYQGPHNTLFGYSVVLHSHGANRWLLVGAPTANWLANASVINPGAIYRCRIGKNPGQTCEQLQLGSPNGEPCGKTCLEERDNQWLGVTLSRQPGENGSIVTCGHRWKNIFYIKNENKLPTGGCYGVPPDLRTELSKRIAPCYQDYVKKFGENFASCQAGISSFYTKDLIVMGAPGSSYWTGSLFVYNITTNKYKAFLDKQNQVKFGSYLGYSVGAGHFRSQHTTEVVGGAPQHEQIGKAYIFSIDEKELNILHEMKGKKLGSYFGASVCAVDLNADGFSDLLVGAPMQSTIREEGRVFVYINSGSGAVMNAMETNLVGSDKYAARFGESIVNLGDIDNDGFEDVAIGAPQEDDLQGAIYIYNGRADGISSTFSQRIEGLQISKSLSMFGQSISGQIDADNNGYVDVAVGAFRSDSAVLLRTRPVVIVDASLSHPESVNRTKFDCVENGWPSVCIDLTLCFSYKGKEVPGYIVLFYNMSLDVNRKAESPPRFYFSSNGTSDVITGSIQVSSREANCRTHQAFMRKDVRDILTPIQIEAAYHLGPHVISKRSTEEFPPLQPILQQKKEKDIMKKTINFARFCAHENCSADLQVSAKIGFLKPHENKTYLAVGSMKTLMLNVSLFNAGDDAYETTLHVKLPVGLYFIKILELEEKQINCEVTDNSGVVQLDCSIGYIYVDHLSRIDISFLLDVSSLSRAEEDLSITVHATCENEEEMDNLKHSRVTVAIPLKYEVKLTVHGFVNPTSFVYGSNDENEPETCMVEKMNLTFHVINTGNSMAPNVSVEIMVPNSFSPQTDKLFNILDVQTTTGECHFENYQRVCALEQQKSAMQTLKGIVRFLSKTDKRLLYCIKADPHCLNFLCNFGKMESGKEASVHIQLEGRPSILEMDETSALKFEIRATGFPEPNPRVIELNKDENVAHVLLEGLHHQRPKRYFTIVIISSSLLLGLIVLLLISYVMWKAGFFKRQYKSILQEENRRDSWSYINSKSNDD
Platelet DG rel: platelet dense granule release activity; human platelet-rich plasma, SFLLRN dense granule ATP release, luminescence; inhibition, %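 (compounds screened at 7.5 µM in platelet-rich plasma)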; 0.22% of 300,000 active;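 active = mean replicate score, as percent of positive control, at or above 50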
CHT allo act: human CHT allosteric activation; Q9GZV3; CHT-expressing cells, membrane potential dye, choline EC20; hits give high values; LV-AA mutant CHT in HEK293 cells; B-score at 10 µM; 0.49% of 310,000 active;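 active = initial fluorescence not abnormally high and integrated response B-score, plate-corrected, over 3 SD above library mean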
AI-2 QS mod: modulates the Vibrio harveyi AI-2 quorum sensing system; Vibrio harveyi JMH597 AI-2 luminescence/OD600 ratio, 9 h; hits give low values; strain lacks LuxN and CqsS sensors; 0 = neutral-control median; activity change, % at 7.5 µM; 0.4% of 300,000 active; AID 2094; in the data active = activity change below about -75%, passing the limit was not always enough;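 also: luminescence divided by OD600 gain over 9 h not by final OD600 alone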
HIF activator: HIF pathway transcriptional activation | activation, % at 7.5 µM (by protocol) | 0.32% of 300,000 active | U2OS HRE-luciferase reporter, luminescence; normalized: DMSO 0%, desferrioxamine 100% | AID 1910;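 active = mean activation of at least 10% of the iron chelator positive control signal, with at least half of replicates also reaching 10%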
CHT block conf: confirmation of human choline transporter CHT inhibitors. shares compounds with CHT block. CHT-expressing cells, choline membrane potential dye; LV-to-AA substituted CHT, HEK293 cells. CHT activity remaining % of control (hits give low values), % at 10 µM. 70% of 2,400 active;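 active = choline transporter activity left, mean of duplicates at 10 µM, below buffer-only control mean minus 3 SD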;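 also: depolarization triggered by choline at its EC90 following an EC20 pre-addition; 0% = hemicholinium-3 full block and 100% = buffer-only control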
HEK293 CHT ctr: activity in parental HEK293 cells lacking CHT | 4% of 2,400 active | membrane potential ratio readout (active if shifted either direction beyond buffer ±3SD; no single direction) at 10 µM | shares compounds with CHT block | AID 493222 | membrane potential dye, choline response; active = decrease or increase beyond buffer ±3SD;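 also: parental cells lack the transporter so any hit is non-specific; ratio is peak minus trough fluorescence over baseline after EC90 choline challenge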
Active calls of the source: *; ! = not confirmed by another sample.

For Cn1cc(CN2CCCC(C(=O)Nc3ccc(-c4cccc(F)c4)cc3)C2)cn1 (stereo not drawn) the results were CHT block inactive, VLA-4 inh 19.4, Platelet DG rel 4.4, CHT allo act inactive, AI-2 QS mod 39.6 and HIF activator -0.4.
Screening COc1ccc(C(=O)O)cc1S(=O)(=O)Nc1ccccc1C(=O)NCc1ccc2c(c1)OCO2 returned VLA-4 inh 2.7.
Screening Cc1nn(Cc2ccccc2)c(Cl)c1/C=C1\NC(=S)NC1=O returned CHT block -7.71*, VLA-4 inh -13.6, Platelet DG rel 7.0, CHT allo act inactive, AI-2 QS mod 21.1, HIF activator 0.4, CHT block conf inactive and HEK293 CHT ctr inactive.
O=C1C=C(c2ccc3c(c2)oc2ccccc23)C[C@@H](c2ccc3c(c2)OCO3)C1 was read as VLA-4 inh -4.6.
`Cc1ccc(S(=O)(=O)Nc2cc(Cl)ccc2-n2cncn2)cc1` gave VLA-4 inh -0.9.
O=C(c1ccccc1Br)N1CCCC(c2nc(-c3cccs3)no2)C1 (stereo not drawn) was read as CHT block -6.31*, VLA-4 inh -0.2, Platelet DG rel -3.8, CHT allo act inactive, AI-2 QS mod 14.5, HIF activator 2.2, CHT block conf inactive and HEK293 CHT ctr inactive.
Cc1ccc2nc3n(c(=O)c2c1)-c1ccccc1C(=O)NC3Cc1ccc(O)cc1 (stereo not drawn) was read as VLA-4 inh 8.5.
Screening O=C(/C=C/c1c(F)cccc1Cl)N1CCOCC1 returned CHT block inactive, VLA-4 inh -15.8, Platelet DG rel 6.1, CHT allo act inactive, AI-2 QS mod 26.6 and HIF activator 0.8.
Screening Cc1ccc(C(=O)NCC(=O)N2CCC(Cc3ccccc3)CC2)cc1 returned CHT block -5.25*, VLA-4 inh 4.3, Platelet DG rel -2.5, CHT allo act inactive, AI-2 QS mod 20.8, HIF activator 1.3, CHT block conf 59.2%* and HEK293 CHT ctr inactive.
Screening Cc1ccc(NC(=O)CN2C(=O)NC3(CCc4ccccc43)C2=O)cc1Cl (stereo not drawn) returned CHT block -10.5*, VLA-4 inh -0.2, Platelet DG rel 18.3, CHT allo act inactive, AI-2 QS mod -90.5*, HIF activator -0.4, CHT block conf 33.5%* and HEK293 CHT ctr inactive.
Screening CN[C@H]1CC[C@@H](c2ccc(Cl)c(Cl)c2)c2ccccc21 returned CHT block -6.77*!, VLA-4 inh -3.2, Platelet DG rel -3.2, CHT allo act inactive, AI-2 QS mod 44.1, HIF activator -0.6, CHT block conf inactive and HEK293 CHT ctr inactive.
Screening CC(C)c1ccc(NC(=O)CSc2nc(=O)n(CCCN3CCOCC3)c3c2CCC3)cc1 returned CHT block -4.95*, VLA-4 inh -27.5, Platelet DG rel -6.3, CHT allo act inactive, AI-2 QS mod 1.4, HIF activator 0.2, CHT block conf 38.2%* and HEK293 CHT ctr inactive.
Screening CCC(c1nnnn1Cc1cccs1)N1CCN(C2CCCC2)CC1 (stereo not drawn) returned CHT block inactive, VLA-4 inh -6.1, Platelet DG rel 5.3, CHT allo act inactive, AI-2 QS mod 5.6 and HIF activator -0.4.
For O=C1CC(O)(C(F)(F)F)Oc2c1ccc1ccccc21 (stereo not drawn) the results were CHT block -8.13*, VLA-4 inh -2.4, Platelet DG rel -3.5, CHT allo act inactive, AI-2 QS mod 45.2, HIF activator -0.4, CHT block conf 46.0%* and HEK293 CHT ctr inactive.
For Cc1oc(C(=O)O)cc1COc1ccc2c3c(c(=O)oc2c1C)CCC3 the results were CHT block -6.58*, VLA-4 inh -11.2, Platelet DG rel 5.8, CHT allo act inactive, AI-2 QS mod 27.6, HIF activator -0.1, CHT block conf 43.5%* and HEK293 CHT ctr inactive.
O=c1cc(Cc2nnc(SCc3ccccc3)n2-c2ccc(Cl)cc2)[nH]c(=O)[nH]1 was read as CHT block inactive, VLA-4 inh 1.8, Platelet DG rel 14.9, CHT allo act inactive, AI-2 QS mod 19.5 and HIF activator -0.3.
Screening COc1ccc2ccccc2c1/C=N/N1C(=O)CSC1=S returned CHT block inactive, VLA-4 inh -5.5, Platelet DG rel -1.2, CHT allo act inactive, AI-2 QS mod 18.1 and HIF activator -0.3.
COC(=O)c1ccc(C(=O)N2CCCC(Nc3ccc(C(C)C)cc3)C2)nc1 (stereo not drawn) was read as CHT block -5.18*, VLA-4 inh -5.2, Platelet DG rel -5.7, CHT allo act inactive, AI-2 QS mod 5.9, HIF activator -0.5, CHT block conf 58.2%* and HEK293 CHT ctr inactive.
`CC(=O)Nc1ccc(S(=O)(=O)Nc2nccs2)cc1` gave CHT block inactive, VLA-4 inh -8.5, Platelet DG rel 4.5, CHT allo act inactive, AI-2 QS mod -7.4 and HIF activator 0.1.
Screening COC(=O)CN(C)C(=O)c1ccc(OC)c(OC2CCN(C(C)C)CC2)c1 returned CHT block inactive, VLA-4 inh -11.1, Platelet DG rel 5.5, CHT allo act inactive, AI-2 QS mod -13.7 and HIF activator 1.9.
CCOC(=O)C1CCN(C(=O)CSCc2nc(-c3ccc(OCC)cc3)oc2C)CC1 was read as CHT block -7.64*, VLA-4 inh 3.9, Platelet DG rel 2.4, CHT allo act inactive, AI-2 QS mod 32.8, HIF activator -0.1, CHT block conf 69.5%* and HEK293 CHT ctr inactive.
For CC(=O)N(C)c1ccc(NC(=O)C(Sc2ccccc2)c2ccccc2)cc1 (stereo not drawn) the results were CHT block -5.53*, VLA-4 inh 3.3, Platelet DG rel -0.5, CHT allo act inactive, AI-2 QS mod 23.8, HIF activator 0.0, CHT block conf 65.2%* and HEK293 CHT ctr inactive.
For O=[N+]([O-])c1ccc(Nc2ccccc2O)c2nonc12 the results were CHT block -5.88*, VLA-4 inh -12.8, Platelet DG rel -3.8, CHT allo act inactive, AI-2 QS mod -14.7, HIF activator 0.3, CHT block conf 53.3%* and HEK293 CHT ctr inactive.
CCOc1ccc(Nc2nc(N)c3ccccc3n2)cc1 was read as CHT block -5.8*, VLA-4 inh -11.6, Platelet DG rel 90.5*, CHT allo act inactive, AI-2 QS mod 3.5, HIF activator -2.1, CHT block conf 47.9%* and HEK293 CHT ctr inactive.
